The whole screen tested about 410,000 compounds, of which about 310 (0.076%) were called active. Entries that show only a call come without a potency. Inconclusive results (about 2%) are left out. The sample holds actives, similar compounds and a random draw of the others, so the mix is not that of the screen. Calls follow the shape of the dose curve; as a rule, active = well fitted curve in the direction sought with a large enough effect; inconclusive = small, poorly fitted or top-dose-only effect; inactive = flat fitted curve, though single readings scatter.
biological target: DNA dC->dU-editing enzyme APOBEC-3G (Homo sapiens) (UniProt Q9HC16); test: qHTS for Inhibitors of Vif-A3G Interactions: qHTS; details: HeLa A3G-eYFP + Vif (tagged APOBEC3G with the HIV-1 protein that degrades it), YFP fluorescence, overnight; series mostly up to 46.1 µM; also: nearly all actives have a fitted effect of over 60% in size
Sequence (Q9HC16 whole entry, looked up): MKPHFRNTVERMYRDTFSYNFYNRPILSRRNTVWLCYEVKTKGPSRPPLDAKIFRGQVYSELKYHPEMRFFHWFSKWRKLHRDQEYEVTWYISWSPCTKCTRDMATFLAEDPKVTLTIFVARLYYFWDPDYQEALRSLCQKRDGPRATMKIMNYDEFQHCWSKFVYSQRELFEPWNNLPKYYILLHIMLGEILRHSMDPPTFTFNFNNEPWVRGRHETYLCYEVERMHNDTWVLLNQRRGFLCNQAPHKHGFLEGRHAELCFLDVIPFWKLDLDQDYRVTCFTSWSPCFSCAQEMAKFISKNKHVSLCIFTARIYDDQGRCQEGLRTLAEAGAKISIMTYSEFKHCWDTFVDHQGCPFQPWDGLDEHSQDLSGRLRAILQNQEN
Description: The recent discovery and characterization of host restriction factors, which provide a potent defense to invading retroviruses, has provided new targets for antiviral drug development. APOBEC3G (A3G) and APOBEC3F (A3F) are potent cytidine deaminases that block HIV-1 replication; HIV-1 expresses the Vif protein, which counteracts A3G and A3F by binding to them and inducing their proteasomal degradation. The Vif-A3G and Vif-A3F interactions provide two potential targets for development of small molecules which can interfere with the ability of Vif to degrade A3G or A3F. […] To identify inhibitors that can interfere with Vif mediated degradation of A3G and A3F, we have developed Hela cell lines that stably express A3G or A3F tagged with eYFP at the C-terminal end (A3G-eYFP or A3F-eYFP, respectively) and Vif. In the absence of an inhibitor, Vif induces degradation of A3G-eYFP and A3F-eYFP, and the cells are not fluorescent. In the presence of an inhibitor, it is expected that Vif will be unable to degrade A3G-eYFP and/or A3F-eYFP, resulting in an increase in yellow fluorescence. In this assays Vif A3G was screened against the Molecular Library Small Molecule Repository (MLSMR). NIH Chemical Genomics Center [NCGC] NIH Molecular Libraries Probe Centers Network [MLPCN] MLPCN Grant: MH093245 Assay Submitter (PI): Vinay Pathak, National Cancer Institute
5 uL of 700 cells/well of A3G-YFP cells are dispensed into black, clear bottom plates. The plates are incubated overnight at 37 deg C. 23 nL of compounds are added by pintool. The plates are incubated overnight at 37 deg C and then read on the TTP Acumen (Ex 488/ Em 500-530).
Potency is read from the fitted curve at half-maximal effect.

Row | SMILES | Potency
1 | O=C(C[n+]1ccncc1)c1ccc2c(c1)CCCC2 | inactive
2 | Cc1cccc(-c2nnc(SC(C)C(=O)Nc3ccccc3)n2C)c1 (configuration not stated) | inactive
3 | COC(=O)c1ccccc1NC(=O)c1cnn(-c2ccc(F)cc2)c1-n1cccc1 | inactive
4 | N#CC1=C(N)Oc2c(sc3ccccc23)C1c1ccco1 (configuration not stated) | 11.2 µM (active)
5 | COc1cc2[nH]c(C)c(CCN3CCN(c4ccccc4)CC3)c2cc1OC | inactive
6 | C[n+]1ccc(/C=C/c2c[nH]c3ccccc23)cc1 | 11.2 µM (active)
7 | Cc1ccc(Cl)cc1N1CCN(S(=O)(=O)c2cc3[nH]c(=O)c(=O)[nH]c3cc2C)CC1 | inactive
8 | Cc1nn(CC(=O)N2CCN(c3cccc(C(F)(F)F)c3)CC2)c(=O)c2cc3sccc3n12 | inactive
9 | Cc1ccc2onc(CC(=O)N3CCN(c4ccc(Cl)cc4)CC3)c2c1 | inactive
10 | O=[N+]([O-])c1ccc(/C=C/c2ccc3cccnc3c2)cc1 | inactive
11 | CCCCS(=O)(=O)c1oc(-c2cccs2)nc1S(=O)(=O)c1ccccc1 | inactive
12 | Cc1c(Cl)cccc1NC(=O)CCS(=O)(=O)c1ccc2c(c1)oc(=O)n2C | inactive
13 | COc1cc2c(=O)c(S(=O)(=O)c3ccc(C(C)C)cc3)cn(Cc3ccccc3C)c2cc1OC | inactive
14 | CCOc1ccc(N(CC)S(=O)(=O)N2CCCC(C(=O)NCc3ccc(Cl)cc3)C2)cc1 (configuration not stated) | inactive
15 | CC(C)(C)C1CCC(NC(=O)c2cnn3c2NC(=C2CC2)C=C3C(F)F)CC1 (configuration not stated) | inactive
16 | CCN(CC)C(=O)CSC(Nc1cccc(F)c1)=C(C#N)C#N | 12.6 µM (active)
17 | O=S(=O)(c1cccc(C(F)(F)F)c1)N1CCN(c2nc(-c3cccs3)nc3ccccc23)CC1 | inactive
18 | CCN(C(=O)CSc1nnc(C)n2c1cc1occc12)c1ccccc1 | inactive
19 | CSc1n[nH]c(-c2ccco2)n1 | inactive
20 | OCCNc1ncnc2oc(-c3ccco3)c(-c3ccco3)c12 | inactive
21 | Cc1ccc(C=O)cc1Cl | inactive

Row | SMILES | Potency
22 | Cc1cccc(CN2Cc3cccc4c3[C@H](C=CC4)CC2=S)c1 | inactive
23 | COc1cc(OC)c(OC)cc1/C=C/c1nc2ccccc2c(=O)n1-c1ccc(Br)c(C)c1 | inactive
24 | CCOC(=O)c1ccc(NC(=O)C2CC(=O)NC(=Nc3ccc(C)c(C)c3)S2)cc1 (configuration not stated) | inactive
25 | Cc1ccccc1CSCCNC(=O)C1CCN(S(=O)(=O)Cc2ccccc2)CC1 | inactive
26 | ClC/C=C/C[n+]1ccccc1Cl | inactive
27 | Cc1csc(NCC(=O)c2c[nH]c3ccccc23)n1 | inactive
28 | O=C(O)C1=C/C(=C/C=[N+]2c3cc(O)c(O[C@H]4OC(CO)[C@@H](O)[C@@H](O)[C@@H]4O)cc3C[C@@H]2C(=O)[O-])C[C@H](C(=O)O)N1 (some centres not stated) | inactive
29 | CCOC(=O)c1cc2c(=O)n3ccccc3nc2n(CC2CCCO2)c1=NC(=O)c1ccccc1Br (configuration not stated) | inactive
30 | Brc1cccc[n+]1Cc1cccc(C[n+]2ccccc2Br)c1 | inactive
31 | CCOC(=O)N1CCc2c(sc(NCc3cccc(F)c3)c2C(=O)Nc2ccccc2OCC)C1 | inactive
32 | C(=Nc1ccc(/C=C/c2ccnc3ccccc23)cc1)c1cc2c3c(c1)CCCN3CCC2 | inactive
33 | Cc1[nH]c2ccccc2c1C(=O)C(=O)N(C)c1ccccc1 | inactive
34 | O=C1NC(c2cccc(Cl)c2)Nc2ccccc21 (configuration not stated) | 11.2 µM (active)
35 | CCN1CCN(c2ccc(/C=C/c3ccnc4ccccc34)cc2)CC1 | inactive
36 | CN(C)CCCn1c(SCCN2C(=O)c3ccccc3C2=O)nc2ccccc2c1=O | inactive
37 | CCCCC(CCCC)c1ccc(C=Nc2ccc(/C=C/c3ccnc4ccccc34)cc2)cc1 | inactive
38 | CCc1ccc(S(=O)(=O)n2ccnc2)cc1 | inactive
39 | COc1ccc(CCNC(=O)Cn2c(=O)cc(C(F)(F)F)c3c(C)nn(C)c32)c(OC)c1 | inactive
40 | Cc1cc(C)cc(NC(=O)CSc2nc3nccnc3c(=O)n2CCc2c[nH]c3ccccc23)c1 | inactive
41 | CCCCNC(=O)Cn1c(SCc2cccc(Cl)c2)nc2ccncc21 | inactive
42 | CCOc1cccc2c1N[C@@H](c1ccc(C(=O)O)cc1)[C@H]1CC=C[C@@H]21 | inactive

Row | SMILES | Potency
43 | O=C(O)c1c(Br)c(Br)c(Br)c(Br)c1C1c2ccc(O)cc2Oc2cc(O)ccc21 | inactive
44 | CCc1ccc(C(=O)CC2(O)C(=O)N(CCc3ccccc3)c3ccc(Br)cc32)cc1 (configuration not stated) | inactive
45 | CCn1c(/C=C/c2ccc([N+](=O)[O-])o2)nc2ccccc2c1=O | 3.98 µM (active)
46 | COc1ccc(C2/C=C\CN(Cc3ccco3)C(C)C(=O)N2Cc2ccc(F)cc2)cc1 (configuration not stated) | inactive
47 | CCOC(=O)N1CCC(NC(=O)c2cnn(-c3cccc(C)c3)c2C2CCN(C(=O)OC(C)(C)C)CC2)CC1 | inactive
48 | CN(C)c1ccc(/C=c2\[nH]c(=O)/c(=C/c3ccc(N(C)C)cc3)[nH]c2=O)cc1 | inactive
49 | O=C(Nc1ccc(Cl)cc1)c1cnn2c1NC(=C1CC1)C=C2C(F)F | inactive
50 | CCOc1ccc(C(=O)/C=C/c2cn(CC(O)CN3CCCCCC3)c3ccccc23)cc1 (configuration not stated) | inactive
51 | OC(CBr)C[n+]1cccc2cc(Br)ccc21 (configuration not stated) | inactive
52 | CCCn1ccc2c(OCC(=O)NCc3ccc(F)cc3)cccc2c1=O | inactive
53 | N#Cc1ccc[n+](CC(=O)c2ccc(F)cc2)c1 | inactive
54 | CC(C)(C)n1ncc2c(=O)n(Cc3ccc(C(=O)c4ccccc4)cc3)cnc21 | inactive
55 | COc1ccc(-c2nc3c(c(SCC(=O)Nc4ccc(C(=O)O)cc4)n2)Cc2ccccc2O3)cc1 | inactive
56 | CCS(=O)(=O)N1CCc2cc(C(=O)NCc3ccc(C)cc3)ccc21 | inactive
57 | O=C1CN(C(=O)Nc2ccccc2C(F)(F)F)C(c2ccccc2)c2c(sc3c2CCCC3)N1 (configuration not stated) | inactive
58 | O=C(OC12CC3CC(CC(C3)C1)C2)c1ccc(NCc2cc(O)ccc2O)cc1 | 6.31 µM (active)
59 | CCCCN1C(=O)c2[nH]nc(-c3ccccc3O)c2C1c1cccc(OCc2ccccc2)c1 (configuration not stated) | inactive
60 | O=C(COC(=O)c1ccccc1OCCOc1ccccc1)Nc1cccc(Br)c1 | inactive
61 | COc1cc(OC)c(OC)cc1/C=C1\C=Cc2ccccc21 | inactive
62 | CC(C)(C)c1ccc(C(=O)NCC(c2ccc(Cl)cc2)N2CCOCC2)cc1 (configuration not stated) | inactive
